Screening results as filed in PubChem.
This is a sample that favours compounds with a hit; in the whole collection about 3.1% have one here.
p53null 32C tox – p53 null cell cytotoxicity, permissive temperature; H1299-neo p53 null cells, ATP luminescence, 24 h, 32C; Potency, µM (doses to about 46.1 µM), without a hit: at the highest dose activity change, negative = cytotoxicity, hits mostly cytotoxic; 55,000 compounds, 0.62% hits; AID 903;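 also: 0% = DMSO only and -100% = full killing by 100 µM tamoxifen; nearly all actives have a fitted effect of over 55% in size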
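H1299-neo, 600 cells/well; overnight 37C; cpd up to 46 uM, 24 h at 32C; ATPlite luminescence after 20 min RT; normalized to DMSO (0%) and tamoxifen 100 uM (100% kill); Hill-fit AC50.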
p53null 39C kill – selectivity test: cytotoxicity in p53 null cells, nonpermissive temperature. H1299 p53-null (neo) cells, 39C, ATPlite viability, 24 h. Potency, µM (series often up to 46.1 µM), for the others: top-dose activity, negative = cell killing, usual class: cytotoxic. 55,000 compounds, 0.97% hits. AID 904;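 also: 0% = DMSO only and -100% = full killing by 100 µM tamoxifen; nearly all actives have a fitted effect of over 50% in size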
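ATP-luminescence viability readout (ATPlite, 20 min RT) after 24 hr compound treatment at 39C of H1299-neo or H1299-p53A138V cells; titration up to 46 uM; normalized to DMSO and 100 uM tamoxifen; Hill-fit AC50.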
SKOV3 invasion – ovarian cancer metastasis inhibition, 3D TME model. Potency, µM (titrated, usually from 45.8 µM), without a hit: at the highest dose activity change, negative = inhibition, most hits filed as inhibitors. SKOV3ip1-GFP adhesion/invasion on 3D omental model, fluorescence. 46,000 compounds, 0.1% hits;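 also: plate controls were DMSO wells for no effect and tomatine positive control wells for full effect; nearly all actives have a fitted effect of over 65% in size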
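qHTS, 4-pt dose (0.36-46 umol/L); SKOV3ip1-GFP, 1,200 cells/well, no FBS; primary omental fibroblast/mesothelial co-culture 48 h pre-grown; 2 h RT + 16 h 37 C; PBS wash, 4% PFA; GFP count 488/509 nm.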
S16 F2sN tox – S16 Schwann cell cytotoxicity; Potency, µM (doses to about 57.5 µM), for the others: top-dose activity change, negative = cytotoxicity, usual class: cytotoxic; S16 Pmp22-F2sN Schwann cells viability, CellTiter-Glo, 24 h; 43,000 compounds, 0.48% hits; also: nearly all actives have a fitted effect of over 65% in size
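S16 Schwann cells carrying the Pmp22-F2sN reporter, seeded in 1536-well format, were exposed to library compounds for 24 h at 37C. Viability was read as CellTiter-Glo luminescence after 15 min at room temperature.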
mTORC1 inh – inhibitors of mTORC1 signaling in Tsc2-/- p53-/- MEF cells | Tsc2-/- p53-/- MEF, phospho-rpS6 immunofluorescence/PI, 24 h | Potency, µM (top dose mostly 38.3 µM), for inactives: at the highest dose activity change, negative = inhibition, hits mostly inhibitors | 44,000 compounds, 0.78% hits | AID 493208;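 also: plate controls were DMSO for no effect and rapamycin for full effect; nearly all actives have a fitted effect of over 50% in size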
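Cell-based qHTS: Tsc2-/- p53-/- MEF, 24 h cpd, 37 °C; fix/perm, anti-phospho-S6 Alexa-488 + PI; Acumen 488 nm scan; pS6/PI ratio, % positive cells; rapamycin 7.5 nM = inhibition ref; PI count = viability.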
PMP22 txn prim – modulates PMP22 transcription in S16 Schwann cells. 43,000 compounds, 2% hits. Potency, µM (series often up to 57.5 µM), inactives show at the highest dose activity change, negative = inhibition, actives largely listed as inhibitors. AID 1508649. S16 Pmp22-F2sN Schwann cells (luciferase reporters placed in the Pmp22 gene), FLuc/NLuc coincidence luminescence, 24 h; active = clear falling dose curves in both reporters; inconclusive = both reporters move, but less clearly or upward; inactive = either reporter flat; the % is the NLuc reporter signal
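Reporter cells (S16 Pmp22-F2sN, 500–1,000 per well) exposed to compounds for 24 h, 37C, 5% CO2; lysis with FLuc read after 10 min, then Stop&Glo and NLuc read after 10 min.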
Starred values were filed as active, the others as inactive. Unless noted, calls follow the shape of the dose curve; as a rule, active = well fitted curve in the direction sought with a large enough effect; inconclusive = small, poorly fitted or top-dose-only effect, or another doubt; inactive = no such curve, though single readings can be large; an effect the other way counts as inactive or inconclusive. Unless noted, % is scaled to controls: 0 for no effect and ±100 for the full control effect; potency is read from the fitted curve at half-maximal effect.

Results for COc1cc(=C2C=c3ccccc3=N2)[nH]c1=Cc1[nH]c(C)cc1C ?
SKOV3 invasion: -18.3%

Results for CC(C)N(CCCNC(=O)Nc1ccc(C(C)(C)C)cc1)C[C@H]1O[C@@H](n2cc(Br)c3c(N)ncnc32)[C@H](O)[C@H]1O ?
SKOV3 invasion: -26.0%

What do the screens show for `COc1ccc2oc(=Nc3ccccc3)c(-c3nc4ccccc4[nH]3)cc2c1`?
p53null 32C tox: 11.2µM*

Results for O=C(c1ccc(Nc2nc3ccccc3n3nnnc23)cc1)N1CCN(c2ccc(F)cc2)CC1 ?
p53null 32C tox: -1.7%; p53null 39C kill: -19.3%; SKOV3 invasion: -5.8%; S16 F2sN tox: inconclusive; mTORC1 inh: 3.5%; PMP22 txn prim: 4.01µM*

What do the screens show for `COc1ccc(-n2nc3c(N4CCCC(C(=O)NCc5ccc(C)cc5)C4)nnc(C)c3c2C)cc1` (configuration not stated)?
p53null 32C tox: inconclusive; p53null 39C kill: 14.6%; SKOV3 invasion: 12.6µM*; S16 F2sN tox: inconclusive; mTORC1 inh: -19.0%; PMP22 txn prim: inconclusive

What do the screens show for `CCOc1ccc(N(CC)C(=O)c2cc3c(s2)-c2ccc(Cl)cc2SC3)cc1`?
p53null 32C tox: -4.6%; p53null 39C kill: 10µM*; SKOV3 invasion: 6.5%; S16 F2sN tox: 11.2%; mTORC1 inh: -7.6%; PMP22 txn prim: inconclusive

Results for CCN(c1ccccc1)S(=O)(=O)c1ccc(NC(=O)c2nc(S(C)(=O)=O)ncc2Cl)cc1 ?
p53null 32C tox: inconclusive; p53null 39C kill: inconclusive; SKOV3 invasion: inconclusive; S16 F2sN tox: 4.47µM*; mTORC1 inh: 3.29µM*; PMP22 txn prim: 1.68µM*

How did N#Cc1cc(NC(=O)Nc2nnc(-c3ccncc3)s2)ccc1-c1cn[nH]c1 do in these assays?
SKOV3 invasion: -5.0%

How did O=C(Nc1ccccc1C(F)(F)F)c1cc2ccccn2n1 do in these assays?
p53null 32C tox: 7.94µM*; p53null 39C kill: 10µM*; SKOV3 invasion: 3.6%; mTORC1 inh: 3.3%

Results for O=C(Nc1nnc(-c2ccco2)o1)c1cc(-c2ccccc2)nc2ccccc12 ?
SKOV3 invasion: -1.5%

What do the screens show for `Cc1cccc(C)c1Nc1c(-c2ccsc2)nc2ccc(Cl)cn12`?
p53null 32C tox: -5.1%; p53null 39C kill: -5.8%; SKOV3 invasion: 6.2%; S16 F2sN tox: -12.1%; mTORC1 inh: -14.1%; PMP22 txn prim: -13.0%

What do the screens show for `COC1=C(OC)C(=O)C(CC=C(C)CCC=C(C)CCC=C(C)CCC=C(C)CCC=C(C)CCC=C(C)CCC=C(C)CCC=C(C)CCC=C(C)CCC=C(C)C)=C(C)C1=O`?
SKOV3 invasion: 4.5%

How did Cc1cccc(-n2ncc3c(NC4CCCCC4)ncnc32)c1 do in these assays?
p53null 32C tox: -25.1%; p53null 39C kill: 0.0%

How did CCOc1ccc(NC(=O)c2ccc3c(c2)nnn3C2CCCC2)cc1 do in these assays?
p53null 32C tox: -5.2%; p53null 39C kill: -11.1%; SKOV3 invasion: inactive; S16 F2sN tox: -30.2%; mTORC1 inh: 0.0%; PMP22 txn prim: inconclusive

What do the screens show for `O=C(NCc1ccco1)c1ccc(Cn2c(SCc3ccc(F)cc3)nc3cccnc32)cc1`?
p53null 32C tox: inconclusive; p53null 39C kill: 12.6µM*; SKOV3 invasion: -3.2%; S16 F2sN tox: -17.7%; mTORC1 inh: -15.1%; PMP22 txn prim: -29.8%
